The whole screen tested about 13,000 compounds, of which about 3,200 (25%) showed an effect of 50% or more. The list shows a part of the results.
These molecules were tested on P. falciparum stage V gametocytes. Conditions: 48 h, 5 µM; inhibitor.
Design: BacTiter-Glo ATP luminescence viability of purified stage V gametocytes in 384-well plates, per cent inhibition versus DMSO
With `Cc1cccc(C(=O)NC(NC(=S)Nc2cc(Cl)ccc2Cl)C(Cl)(Cl)Cl)c1` (stereo not shown) [TCMDC-124254] the “% Inhibition” value was -20.87%.
In the case of `CCC(=O)c1ccc(-c2ccc(=O)n(CC(=O)N(CCN(CC)CC)Cc3ccc(-c4ccc(C(F)(F)F)cc4)cc3)n2)cc1` [TCMDC-141574], the “% Inhibition” value is reported as 82.08%.
In the case of `Cc1ccccc1OCC(=O)Nc1ccc(-c2nc3cc4ccccc4cc3[nH]2)cc1` [TCMDC-125670], the “% Inhibition” value is reported as 10.69%.
With `O=C(NCCNc1ccnc(NCc2ccc(F)cc2)n1)c1cc2ccccc2s1` [TCMDC-133646] the “% Inhibition” value was -28.02%.
`Cc1ccc(Cn2cnc3cc(C(=O)Nc4ccc(-c5ccc(CN(C)C)cc5)cc4)ccc3c2=O)o1` [TCMDC-132364] was tested, and the “% Inhibition” value was 111.6%.
`CC(=O)N/N=C/[C@H](CCc1ccccc1)NC(=O)[C@H](CC(C)C)NC(=O)c1ccc(F)cc1` [TCMDC-135965] was tested, and the “% Inhibition” value was 1.649%.
`Nc1ncc(-c2ccc(S(=O)(=O)Nc3ccc(C(=O)N[C@@H](CCC(=O)O)C(=O)O)cc3)cc2)c(=O)[nH]1` [TCMDC-137342] was tested, and the “% Inhibition” value was -1.262%.
`CCOc1cc(C(=O)NCc2cc(Cl)cc(Cl)c2)ccc1-c1nc2ccc(Cl)cc2[nH]1` [TCMDC-140904] was tested, and the “% Inhibition” value was -8.665%.
For `O=C(NCc1cccc(Cl)c1)c1ccc(CNC2CCN(Cc3ccccc3)CC2)cc1` [TCMDC-140785], the “% Inhibition” value was 24.82%.
For `Cc1cccc2[nH]c(-c3ccc(-c4cccc(CN5CCN(c6ccncc6)CC5)c4)cc3)nc12` [TCMDC-132913], the “% Inhibition” value was 17.14%.
In the case of `Cc1cc(NCCC(=O)Nc2ccccc2)nc(NCCOc2ccccc2)n1` [TCMDC-134878], the “% Inhibition” value is reported as 88.65%.
`CC[C@H](NC(=O)c1c(N)c(-c2sccc2Cl)nc2ccccc12)c1ccccc1` [TCMDC-141650] was tested, and the “% Inhibition” value was 17.42%.
For `CN(C)c1ccc(NC2=NC(C)(C)N=C(N)N2)cc1` [TCMDC-124346], the “% Inhibition” value was 7.678%.
For `O=C(/C=C/c1ccc(Cl)c(Cl)c1)NCCCCCN1CCC(C(=O)Nc2cccc(Cl)c2)CC1` [TCMDC-136120], the “% Inhibition” value was -13.38%.
In the case of `CC(=O)Nc1ccc(CN(Cc2cccc(OC(C)(C)C)c2)Cc2ccc3c(c2)OCCO3)cc1` [TCMDC-136613], the “% Inhibition” value is reported as 87.49%.
With `Cc1cccc(OC2CCN(c3ncc(C(=O)NCCCN4CCCC4=O)cc3Cl)CC2)c1` [TCMDC-134057] the “% Inhibition” value was 81.53%.
In the case of `COc1cc2c(Nc3ccc(Br)cc3F)ncnc2cc1OCC1CCN(C)CC1` [TCMDC-123476], the “% Inhibition” value is reported as 19.55%.
With `O=C(NC1CCN(CCCOc2ccnc3cc(Cl)ccc23)C1)c1ccc(Br)cc1` (stereo not drawn) [TCMDC-136147] the “% Inhibition” value was -6.07%.
With `Cc1cc(N)nc2cc(CNCCc3ccccc3Br)ccc12` [TCMDC-138095] the “% Inhibition” value was 22.25%.
`COc1cc2nc(NCCn3ccnc3C)nc(NCCc3ccccc3)c2cc1OC` [TCMDC-135471] was tested, and the “% Inhibition” value was 66.44%.
`CC(=O)CCc1ccc(OCCN(Cc2ccccc2C(F)(F)F)c2ccc(C#N)c(C(F)(F)F)c2)cc1` [TCMDC-135737] was tested, and the “% Inhibition” value was 23.15%.
`COc1c(OC)c(OC)c2ccccc2c1CNCCCCCCNCc1c(OC)c(OC)c(OC)c2ccccc12` [TCMDC-137827] was tested, and the “% Inhibition” value was 106%.
With `CC(C)(C)c1ccc2nc(-c3ccc(C(=O)NCCCc4ccccc4)cc3)[nH]c2c1` [TCMDC-140453] the “% Inhibition” value was 68.75%.
With `Cc1c(Oc2ccc(-n3ccnc3)cc2)ncnc1N1CCC2(CC1)CNCc1ccccc12` [TCMDC-137157] the “% Inhibition” value was 6.86%.
`Fc1cccc(Nc2nc(NCc3ccc(OCc4ccccc4)cc3)nc(Nc3cccc(F)c3)n2)c1` [TCMDC-135137] was tested, and the “% Inhibition” value was 60.27%.
With `CCCCOc1ccc(N2C(N)=NC(N)=NC2(C)C)cc1` [TCMDC-124279] the “% Inhibition” value was -11.62%.
In the case of `Cc1cccn2c(=O)c3cc(C(=O)NC4CCCCC4)c(=N)n(CCCn4ccnc4)c3nc12` [TCMDC-125136], the “% Inhibition” value is reported as 14.71%.
In the case of `Cc1noc(C)c1-c1ccc2c(Nc3ccccc3C(C)(C)C)c(C(=O)NCc3ccc(OC(C)C)cc3)cnc2c1.Cl` [TCMDC-136370], the “% Inhibition” value is reported as -53.99%.
For `N#CC1(CCCNCCc2ccc(O)cc2)CCCc2c(O)cccc21` (stereo not drawn) [TCMDC-137732], the “% Inhibition” value was -11.73%.
`CCc1ccc(C(=O)NC(=O)c2ccccc2O)cc1` [TCMDC-123479] was tested, and the “% Inhibition” value was 19.58%.
`O=C(/C=C/c1ccc(Cl)c(Cl)c1)NCCCCCN1CCC(NC(=O)c2cc(Cl)ccc2F)CC1` [TCMDC-135870] was tested, and the “% Inhibition” value was -52.06%.
`CN1CCN(c2nsc3ccc(-c4ccc(NC(=O)Nc5cc(C(F)(F)F)ccc5F)cc4)cc23)CC1` [TCMDC-133435] was tested, and the “% Inhibition” value was 89.92%.
`CNCCNCc1ccc(-c2ccc(-c3nc4c(C)cccc4[nH]3)s2)cc1` [TCMDC-132828] was tested, and the “% Inhibition” value was 96.61%.
With `O=C(NCc1ccc(Cl)cc1)c1ccc(C(=O)NCC2CCCN2CC2CCCCC2)cc1` (stereo not drawn) [TCMDC-136754] the “% Inhibition” value was -3.385%.
With `NS(=O)(=O)NCCCN1CCN(c2ccccc2)CC1` [TCMDC-141997] the “% Inhibition” value was 27.05%.
`O=C(O)C(F)(F)F.O=C1CCCN1CCCNCc1cccc(-c2ccc(-c3nc4cc(C(F)(F)F)ccc4[nH]3)s2)c1` [TCMDC-132757] was tested, and the “% Inhibition” value was -29.57%.
With `CC(C)(Oc1c(C2CCN(CCCCNC(=O)c3ccc(-c4ccc(Cl)cc4)cc3)CC2)ccc2c1CCCC2)C(N)=O` [TCMDC-134939] the “% Inhibition” value was -3.044%.
For `Cc1[nH]c(C)c(-c2ccc(-c3ccccc3F)nc2)c(=O)c1Cl` [TCMDC-135927], the “% Inhibition” value was 68.96%.
In the case of `CC(C)c1ccc2c(c1)c(SC(C)(C)C)c(CC(C)(C)C#N)n2Cc1ccc(Cl)cc1` [TCMDC-131974], the “% Inhibition” value is reported as -57.09%.
With `CCCCOc1cc(OC)c2ccccc2c1CCNCCCCNCCc1c(OCCCC)cc(OC)c2ccccc12` [TCMDC-137845] the “% Inhibition” value was 110.3%.
`COc1ccc2nc(-c3ccccc3)cc(NCCCNc3cc(-c4ccccc4)nc4ccc(OC)cc34)c2c1.Cl` [TCMDC-137734] was tested, and the “% Inhibition” value was 124.9%.
For `COc1ccc(CNCc2ccc(F)cc2)cc1-c1ccc(OC)c(S(=O)(=O)NCCN2CCCC2)c1` [TCMDC-132295], the “% Inhibition” value was 107%.
`COc1ccc(CNc2ccnc3cc(OC)ccc23)cc1` [TCMDC-139267] was tested, and the “% Inhibition” value was 1.914%.
With `Cc1nn(C2CCS(=O)(=O)C2)c(C)c1C1Nc2ccccc2C(=O)N1Cc1ccc2c(c1)OCO2` (stereo not shown) [TCMDC-125241] the “% Inhibition” value was 62.63%.
`Cc1cccc2[nH]c(-c3ccc(-c4ccc(CNCCN5CCNCC5)cc4)s3)nc12` [TCMDC-132870] was tested, and the “% Inhibition” value was 77.87%.
For `O=C(Nc1cccc(-c2ccc(-c3nc4ccccc4[nH]3)cc2)c1)c1cnn2cccnc12` [TCMDC-136866], the “% Inhibition” value was -17.05%.
`O=C(NCCCCN1CCN(c2nsc3ccccc23)CC1)c1ccccc1C(=O)NCCCCN1CCN(c2nsc3ccccc23)CC1` [TCMDC-137241] was tested, and the “% Inhibition” value was 54.48%.
With `CCc1nc2c(N)nc(N)nc2nc1-c1ccc(OC)cc1` [TCMDC-132107] the “% Inhibition” value was 7.623%.
For `O=C(Nc1cccc(CN2CCCN(Cc3ccc(O)cc3)CC2)c1)c1cc2ccccc2o1` [TCMDC-141859], the “% Inhibition” value was 49.98%.
`CCCCCN1CCC(NS(=O)(=O)c2cccc(C(=O)Nc3ccc(C(F)(F)F)cc3)c2)C1` (stereo not shown) [TCMDC-132486] was tested, and the “% Inhibition” value was -23.98%.
`COc1ccccc1NC(=O)Nc1ccc(-c2ccc(-c3nc4cccc(C)c4[nH]3)s2)cc1` [TCMDC-133201] was tested, and the “% Inhibition” value was -21.27%.
`Cc1noc(-c2ccc3c(c2)CCN(CCC2CCC(NC(=O)/C=C/c4ccc(F)cc4)CC2)CC3)n1` (stereo not shown) [TCMDC-139865] was tested, and the “% Inhibition” value was -60.69%.
For `O=C(NCCN1CCCCC1)c1ccc(Nc2nccc(Nc3ccc(Oc4ccccc4)cc3)n2)cc1` [TCMDC-138608], the “% Inhibition” value was -29.44%.
With `CCCC/C=C(\Cl)c1ccc(O)c2c1C[C@H]1C[C@H]3[C@H](N(C)C)C(=O)C(C(N)=O)=C(O)[C@@]3(O)C(=O)C1=C2O` [TCMDC-138656] the “% Inhibition” value was 85.94%.
With `Cn1cnc(CCNC(=O)c2ccc(-c3ccc(-c4nc5cc(C(F)(F)F)ccc5[nH]4)s3)cc2)c1` [TCMDC-132500] the “% Inhibition” value was -12.71%.
For `O=[N+]([O-])c1ccc(-n2nc(Cc3ccccc3)n(Cc3cccc(F)c3)c2=S)c(C(F)(F)F)c1` [TCMDC-135486], the “% Inhibition” value was 73.39%.
`c1cc2nc(CCCc3nc4ccc(C5=N[C@H]6CCCC[C@H]6N5)cc4[nH]3)[nH]c2cc1C1=N[C@@H]2CCCC[C@@H]2N1` [TCMDC-137234] was tested, and the “% Inhibition” value was -8.612%.
In the case of `CC(=O)c1cccc(NC(=O)NC2CCN(c3ccnc(Nc4ccc(F)cc4)n3)C2)c1` (stereo not shown) [TCMDC-133594], the “% Inhibition” value is reported as -13.54%.
With `CCn1c(C)c(C)c2cc(C(=O)Nc3ccon3)ccc21` [TCMDC-124915] the “% Inhibition” value was 28.52%.
For `Oc1ccc(CN2CCN(CCOC(c3ccc(F)cc3)c3ccc(F)cc3)CC2)cc1Cl` [TCMDC-135691], the “% Inhibition” value was 8.088%.
In the case of `CC(C)CNCc1cccc(-c2ccc(CN(C(=O)Nc3ccccc3)C3CCN(Cc4ccccc4)CC3)cc2)c1` [TCMDC-140597], the “% Inhibition” value is reported as 96.79%.
With `CC(=O)c1ccc(N2CCN(C(=O)Nc3ccc(Cl)cc3)CC2)cc1` [TCMDC-125821] the “% Inhibition” value was -3.219%.
For `O=C(Nc1ccc(OC2CCN(Cc3ccccc3)C2)c(Cl)c1)c1ccsc1` (stereo not shown) [TCMDC-133969], the “% Inhibition” value was -1.877%.
With `CCOc1c(OC)ccc2c1CCN(CCN1CCC(CNC(=O)c3ccc(-c4ccc(C(F)(F)F)cc4)cc3)CC1)C2` [TCMDC-138806] the “% Inhibition” value was 11.85%.
For `COc1ccc(C2CC(c3ccccc3O)=NN2C(=O)c2ccco2)cc1OC` (stereo not drawn) [TCMDC-125347], the “% Inhibition” value was -56.68%.
With `O=C(Nc1ccc(OCc2ccccc2)cc1)c1nc2ccccc2nc1Cl` [TCMDC-124732] the “% Inhibition” value was 4.904%.
`Cc1cc(N[C@@H](Cc2ccccc2)C(=O)NCc2cccc(F)c2)nc(Nc2ccccc2)n1` [TCMDC-134857] was tested, and the “% Inhibition” value was -8.236%.

From article PMC4552634, “A New Set of Chemical Starting Points with Plasmodium falciparum Transmission-Blocking Potential for Antimalarial Drug Discovery” (PLoS ONE, 2015)
